SKKanGAS inh: S. pyogenes SKKanGAS growth inhibitors in kanamycin, primary screen, streptokinase expression inhibitor project, SKKanGAS strain, BacTiter-Glo luminescence. 6 h. inhibition, % at 7.5 µM. hit rate 1.3% among 300,000;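 active = mean replicate score, as percent of positive control median, at least 50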;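 also: strain carries kanamycin resistance gene driven by streptokinase promoter and grows in 40 µg/ml kanamycin; loss of luminescence reflects streptokinase promoter inhibition or plain growth inhibition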
tim23-1 inh: growth inhibitors of tim23-1 mutant yeast, primary screen, luminescence, uHTS | S. cerevisiae tim23-1 growth, BacTiter-Glo luminescence, 24 h | inhibition, % at 20 µM | hit rate 1.3% among 330,000 | AID 463212, 2010;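 active = growth inhibition of the mutant yeast at or above 50%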;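 also: temperature-sensitive mutant grown at 25 °C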
TIM10 inh: growth inhibitors of isogenic TIM10 control yeast, primary screen, counter-screen for tim10-1 yeast inhibitor project, luminescence, uHTS; S. cerevisiae TIM10 strain growth, BacTiter-Glo luminescence, 24 h; inhibition, % at 10 µM; hit rate 1.4% among 330,000;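 active = inhibition of 40% or more at the single tested concentration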;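 also: wild-type TIM10 isogenic control strain grown at permissive 25 °C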
PfHsp90 yeast 2: growth inhibition of PfHsp90-expressing yeast, primary screen, antimalarial PfHsp90 inhibitor project, S. cerevisiae, BacTiter-Glo luminescence, single point, set 2; BacTiter-Glo ATP, 48 h; yeast lacking PDR1 and PDR3 efflux regulators; inhibition, % at 9.4 µM; hit rate 0.32% among 310,000;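 active = every replicate shows inhibition above about 80%, whatever the replicate mean, limit read from the data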
tim10-1 inh: growth inhibitors of tim10-1 mutant yeast, primary screen, luminescence, uHTS | inhibition, % at 20 µM | S. cerevisiae tim10-1 ts strain growth, BacTiter-Glo, 24 h | hit rate 2.2% among 330,000 | AID 463190, 2010;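 active = inhibition of at least 40%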;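 also: mutant grown at 25 °C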
tim10 confirm: growth inhibitors of wild-type TIM10 yeast, confirmation, counter-screen for tim10-1 synthetic lethality project, single concentration, luminescence, S. cerevisiae; hit rate 63% among 4,600; shares compounds with TIM10 inh; S. cerevisiae tim10 strain growth, BacTiter-Glo luminescence, 24 h; inhibition, % at 10 µM;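 active = inhibition of yeast growth at or above a set limit in either of two replicates at 10 µM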; also: this counterscreen used the strain with wild-type TIM10
Numbers stand for hits; i = inactive; nt = no result shown. Compounds with a hit are over-represented: about 4.4% of the library has one in this group of screens.

SMILES	SKKanGAS inh	tim23-1 inh	TIM10 inh	PfHsp90 yeast 2	tim10-1 inh	tim10 confirm
c1ccc(-c2cc3c(ccc4nonc43)nn2)cc1	i	i	i	i	i	nt
Cc1ccc(/C=N/Nc2nc(C)cc(C)n2)cc1	i	i	74	i	i	i
O=S1(=O)C=C(Oc2ccc3ccccc3c2)c2ccccc21	i	i	42	i	i	42
COC(=O)c1cc(S(=O)(=O)NCc2ccc(Br)cc2)c[nH]1	i	i	i	i	i	nt
Oc1ccc(CN2CCc3ccccc3C2)c2cccnc12	83	i	41	i	i	i
c1ccc2[nH]c(NN=C3CCCCCC3)nc2c1	i	i	i	i	i	nt
C#CCOCCOCCOCCNc1nc(N2CCN(C(=O)[C@H](CCC(=O)O)n3cc([C@@H](N)CCCCN)nn3)CC2)nc(N2CCN(C(=O)[C@H](CCCCN)n3cc([C@@H](N)CC(N)=O)nn3)CC2)n1	nt	i	i	i	i	nt
CCC(C)(C)n1nnnc1C(c1ccc2ncccc2c1)N1CCCCCC1 (stereo unspecified)	i	i	43	i	i	i
O=C(Nc1cccc(Cl)c1)c1cnn2cccnc12	i	i	52	i	i	35
Cc1cc(/C=C2\SC(=S)N(C)C2=O)c(C)n1-c1ccc(O)cc1	65	i	74	96	i	91
CCCCCNC(=O)Cn1c(=O)c2c(ncn2CC(C)C)n(Cc2ccccc2)c1=O	i	i	i	i	i	nt
CCCc1nc(NCCO)c(C#N)c2c1CCCC2	i	i	i	nt	i	nt
O=C(Nc1ccccc1C(=O)NCCc1ccccc1)c1ccco1	i	i	97	i	i	i
COc1cccc(N2CCN(C(=O)c3ccc4nc(N5CCCCC5)sc4c3)CC2)c1	i	i	i	i	i	nt
COc1ccc(Nc2nccc(N(C)C)c2C#N)cc1	i	i	55	i	i	i
CC(C)CN1C(=O)C(=O)N(CC(=O)Nc2cc(Cl)ccc2Oc2ccccc2)C1=O	i	i	43	nt	i	39
COC(=O)C1=NN(C(=O)c2cccc(Br)c2)C(O)(c2ccc(Cl)cc2)C1 (stereo unspecified)	86	i	45	i	i	i
O=C(COC(=O)c1ccc([N+](=O)[O-])s1)Nc1ccccc1	i	i	46	i	i	i
CCOC(=O)c1cc(-c2ccccc2)n(Cc2cc(CC)no2)n1	i	i	i	i	i	nt
O=C(Nc1cccnc1)c1ccc([N+](=O)[O-])s1	nt	i	56	i	i	53
CC(C)CC1NC(=O)c2ccccc2-n2c1nc1ccc(Cl)cc1c2=O (stereo unspecified)	nt	i	i	nt	i	nt
Cc1[nH]c2ccccc2c1CCN(Cc1cccnc1)C(=S)NC(C)(C)C	i	i	i	i	i	nt
Cc1cc(C)cc(NC(=O)C2(c3ccccc3)CC2(Cl)Cl)c1 (stereo unspecified)	i	i	41	i	i	40
O=C1COc2ccc(-c3csc(=Nc4ccc(OC(F)F)cc4)n3CC3CCCO3)cc2N1 (stereo unspecified)	i	i	40	nt	i	38
O=C(O)c1ccccc1N=Nc1ccc(O)cc1	i	i	i	i	i	nt
SMILES	SKKanGAS inh	tim23-1 inh	TIM10 inh	PfHsp90 yeast 2	tim10-1 inh	tim10 confirm
CC(C)N(Cc1ccccc1)C(=S)NC(=O)C1(C)CC1(Cl)Cl (stereo unspecified)	i	i	41	i	i	33
COc1ccc(N2C(=O)/C(=C\c3ccco3)N=C2SCC(=O)N(C(C)C)C(C)C)cc1Cl	i	i	41	i	i	i
N#Cc1cc(C#N)c(N2CCN(c3cccc(Cl)n3)CC2)nc1N	i	i	41	i	i	i
Nc1ccc(Br)c2c1C(=O)c1ccccc1C2=O	i	i	i	nt	i	nt
c1ccc2[nH]c(NC3=NCCC3)nc2c1	i	i	41	i	i	i
C=CCN(C(=O)CSc1nc2c(sc3ccccc32)c(=O)n1CCN(CC)CC)c1ccccc1	i	i	51	i	i	i
O=[N+]([O-])c1ccc(-c2cn(-c3ccccc3F)c(=S)[nH]2)cc1	i	i	i	i	i	nt
